Assay [1] addresses Protein kinase C alpha type (Homo sapiens) (UniProt P17252). To be noted: at 1 µM.
For assay [2] the target is unchanged. Particulars: at 10 µM.
Assay [3] addresses Protein kinase C beta type (Homo sapiens) (UniProt P05771). Particulars: at 1 µM.
Assay [4] has the same target. To be noted: at 10 µM.
Assay [5] addresses Protein kinase C delta type (Homo sapiens) (UniProt Q05655). Particulars: at 1 µM.
The target is the same in assay [6]. To be noted: at 10 µM.
Assay [7] has as its target Protein kinase C beta type (Homo sapiens) (UniProt P05771). Particulars: at 1 µM. The source holds these as a separate data set.
Assay [8] has the same target. To be noted: at 10 µM. This is another data set of the same source.
Assay [9] deals with Protein kinase C gamma type (Homo sapiens) (UniProt P05129). Particulars: at 1 µM.
For assay [10] the target is unchanged. To be noted: at 10 µM.

Protein kinase C beta type (Homo sapiens), sequence (P05771 2-671 limits assumed): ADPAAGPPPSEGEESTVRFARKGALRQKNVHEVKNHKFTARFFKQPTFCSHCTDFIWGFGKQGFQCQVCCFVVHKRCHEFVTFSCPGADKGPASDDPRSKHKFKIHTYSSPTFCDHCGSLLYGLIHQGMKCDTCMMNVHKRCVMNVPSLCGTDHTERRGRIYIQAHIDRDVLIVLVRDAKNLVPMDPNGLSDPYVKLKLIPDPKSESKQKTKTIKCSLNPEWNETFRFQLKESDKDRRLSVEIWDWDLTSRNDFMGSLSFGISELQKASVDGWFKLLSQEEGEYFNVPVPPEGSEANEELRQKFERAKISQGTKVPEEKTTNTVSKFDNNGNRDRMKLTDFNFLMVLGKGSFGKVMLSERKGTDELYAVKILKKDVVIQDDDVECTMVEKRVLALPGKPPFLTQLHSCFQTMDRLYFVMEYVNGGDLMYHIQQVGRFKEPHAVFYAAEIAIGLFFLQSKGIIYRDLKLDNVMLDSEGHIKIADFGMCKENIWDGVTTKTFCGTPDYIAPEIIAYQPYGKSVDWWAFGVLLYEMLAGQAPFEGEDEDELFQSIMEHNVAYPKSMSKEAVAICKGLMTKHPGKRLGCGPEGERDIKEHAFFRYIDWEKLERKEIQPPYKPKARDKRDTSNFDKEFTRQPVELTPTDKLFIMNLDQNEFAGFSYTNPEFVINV
Protein kinase C delta type (Homo sapiens), sequence (Q05655 whole entry, looked up): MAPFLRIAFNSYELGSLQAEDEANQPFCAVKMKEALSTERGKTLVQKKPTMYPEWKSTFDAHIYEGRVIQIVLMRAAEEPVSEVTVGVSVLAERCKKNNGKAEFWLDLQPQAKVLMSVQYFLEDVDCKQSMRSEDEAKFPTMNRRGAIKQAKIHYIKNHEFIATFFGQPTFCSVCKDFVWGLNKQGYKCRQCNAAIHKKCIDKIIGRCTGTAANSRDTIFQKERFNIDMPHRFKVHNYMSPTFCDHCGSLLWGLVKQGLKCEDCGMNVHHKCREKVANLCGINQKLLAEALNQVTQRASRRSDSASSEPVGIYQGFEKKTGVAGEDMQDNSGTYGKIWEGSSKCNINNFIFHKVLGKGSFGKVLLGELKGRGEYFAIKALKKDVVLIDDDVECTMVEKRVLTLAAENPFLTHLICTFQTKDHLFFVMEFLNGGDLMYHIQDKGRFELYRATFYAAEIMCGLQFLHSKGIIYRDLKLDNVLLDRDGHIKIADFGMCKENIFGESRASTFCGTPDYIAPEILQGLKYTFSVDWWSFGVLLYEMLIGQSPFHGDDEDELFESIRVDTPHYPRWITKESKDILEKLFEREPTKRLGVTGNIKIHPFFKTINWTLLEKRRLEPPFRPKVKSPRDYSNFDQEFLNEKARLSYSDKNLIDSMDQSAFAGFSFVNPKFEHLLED

Broadly, the residual activity is the signal under treatment as a percentage of the control signal. Regarding `COc1cc2nccc(Oc3ccc(NC(=S)NC(=O)c4ccccc4C)cc3)c2cc1OC`, the residual activity in [1] turned out to be 99%; in assay [2] it was 99%; in [3], 98%; in [4], 101%; in [5] it was 98%; in assay [6], 101%.
As for `c1ccc(-c2cnc(Nc3ccc(OCCN4CCCC4)cc3)s2)cc1`, the residual activity is 101% in assay [1]; 110% in assay [2]; 121% in [7]; 116% in assay [8]; 123% in assay [9]; 111% in assay [10].
For the compound `O=c1cc(N2CCOCC2)oc2c1ccc1ccccc12`, the residual activity came out at 102% in assay [1]; 96% in [2]; 104% in assay [7]; 95% in assay [8]; 95% in assay [3]; 92% in assay [4]. Further, the residual activity in [5] worked out at 100%; in assay [6], 98%.
In the case of `O=C1Cc2c([nH]c3ccc([N+](=O)[O-])cc23)-c2ccccc2N1`, the results for the residual activity in [1] and in [2] were 100% and 105%, respectively.
Consider `CC(C)(C)n1nc(Cc2cccc3ccccc23)c2c(N)ncnc21`, for which the residual activity was 93% in assay [1]; 93% in [2]; 119% in assay [7]; 97% in assay [8]; 104% in assay [3]; 105% in assay [4]. In addition, the residual activity worked out at 106% in assay [9], 94% in [10], 101% in assay [5] and 106% in [6].
Regarding `COc1ccc2c(c1)c(C1=C(c3c[nH]c4ccccc34)C(=O)NC1=O)cn2CCCN(C)C`, the residual activity in assay [1] is -1%; in assay [2] it was 0%; in assay [7], 4%; in assay [8], -1%; in assay [3] it was 4%; in [4], 3%. For the same compound, the residual activity in assay [9] is 3%; in assay [10], 0%; in assay [5], 3%; in assay [6], -1%.
Turning to `CC(C)c1nn(-c2c(Cl)cccc2Cl)c2nc(Cc3ccc(OCCO)cc3)[nH]c(=O)c12`, the residual activity in [1] is 105%; in assay [2], 107%; in assay [7] it was 125%; in assay [8], 106%; in [3] it was 104%; in assay [4], 95%. The residual activity in [9] was determined as 94%; in assay [10], 106%; in assay [5], 103%; in assay [6] it was 105%.
As to `O=C1Nc2ccc(Cl)cc2/C1=C/c1cc(Cl)c(O)c(Cl)c1`, the residual activity in assay [4] worked out at 90%; in assay [5] it was 100%; in assay [6], 100%.
Take `COc1cc2nccc(Oc3ccc(NC(=O)Nc4cc(C)on4)c(Cl)c3)c2cc1OC`: the residual activity in assay [2] was determined as 101%; in [7] it was 107%; in assay [8], 97%; in [3], 109%; in assay [4], 104%; in assay [5], 100%. For the same compound, the residual activity in assay [6] came out at 106%.
As to `Nc1ncnc2c1cnn2-c1ccccc1`, the residual activity in [1] was found to be 97%; in assay [2], 97%; in assay [10] it was 98%; in assay [5] it was 99%; in [6] it was 97%.
As for `N#C/C(=C\c1ccc(O)c(O)c1)C(=O)NCc1ccccc1`, the residual activity in [9] stood at 124%; in assay [10], 102%.
As for `CCN1/C(=C/C(C)=O)Sc2ccc(OC)cc21`, in [4], the residual activity amounted to 82%.
On to `O=S(=O)(NCCNC/C=C/c1ccc(Br)cc1)c1cccc2cnccc12`, for which the residual activity in assay [4] was 55%; in assay [10], 38%; in [5], 54%; in assay [6], 11%.
Regarding `CN(C)S(=O)(=O)c1ccc2c(c1)/C(=C/c1cc3c([nH]1)CCCC3)C(=O)N2`, the values for the residual activity in assay [3] and in assay [6] were 116% and 121%, respectively.
Turning to `O=C1C(Cl)=C(N2C(=O)CCC2=O)C(=O)c2ccccc21`, the residual activity in assay [2] was determined as 3%; in assay [10] it was 77%; in assay [5] it was 68%; in [6], 60%.
Regarding `CCCCc1c(-c2ccc(OC)cc2)[nH]c2nccnc12`, the residual activity was found to be 101% in assay [7]; 90% in [8]; 104% in assay [3]; 102% in [4]; 106% in assay [10]; 106% in [6].
As to `CCCCc1c(-c2ccc(O)cc2)[nH]c2nccnc12`, the residual activity in assay [1] was 97%; in assay [2], 100%; in assay [5], 97%; in assay [6], 100%.
For the compound `Oc1cccc(-c2nc(N3CCOCC3)c3oc4ncccc4c3n2)c1`, the residual activity is 98% in [3] and 94% in [5].
Regarding `O=c1cc(N2CCNCC2)oc2c(-c3ccccc3)cccc12`, the residual activity in assay [2] amounted to 102%; in [3], 97%; in [4], 95%; in assay [5], 101%; in [6] it was 102%.
`CC(C)N(CCC(=O)c1ccc2ccccc2c1)Cc1ccccc1`: in assay [10], the residual activity is 85%.
As for `CCOC(=O)c1c(C)[nH]c(/C=C2\C(=O)Nc3ccccc32)c1C`, the residual activity in assay [5] was 96%.
For `N#Cc1c(NC(=O)c2cccc3ccccc23)sc2c1CCCC2`, the residual activity in assay [9] came out at 94%.
Consider `CCN(CC)CCNC(=O)c1c(C)[nH]c(/C=C2\C(=O)Nc3ccc(Cl)cc32)c1C`, for which the residual activity is 125% in [7], 117% in assay [8], 51% in assay [10] and 68% in assay [6].
In the case of `Nc1ncnc2[nH]nc(Nc3ccc(F)cc3)c12`, the residual activity in assay [1] is 108%; in assay [7], 122%; in assay [8] it was 110%; in assay [3] it was 113%; in assay [4] it was 99%; in [5], 104%. Also, the residual activity in assay [6] stood at 91%.
Regarding `N#C/C(=C1/Nc2ccccc2S1)c1ccnc(NCCc2cccnc2)n1`, the residual activity in [7] turned out to be 125%; in [8] it was 121%; in assay [9], 95%; in [10], 100%.
As for `O=S(=O)(c1cccc2cnccc12)N1CCCNCC1`, the residual activity in [7] was found to be 75%; in [8] it was 46%; in assay [4] it was 67%; in [10], 63%; in assay [5] it was 85%; in [6] it was 32%.
For the compound `Nc1nccc(-c2c(-c3ccc(F)cc3)ncn2C2CCNCC2)n1`, the residual activity in assay [7] is 115%; in [8], 69%; in [10] it was 63%.
Regarding `NC(=O)c1cccc(-c2cc(Nc3ccc(OC(F)(F)F)cc3)ncn2)c1`, the residual activity in [3] is 92%; in assay [4], 96%.
For `O=C(c1ccccc1)c1ccc(N2CCOCC2)cc1O`, the residual activity came to 120% in assay [7] and 113% in [8].
For the compound `O=C(c1cc2cc(O)ccc2[nH]1)c1cc2cc(O)ccc2[nH]1`, the figures for the residual activity in assay [10], in assay [5] and in assay [6] were 56%, 100% and 83%, respectively.
Regarding `CCOc1nc(NC(=O)Cc2cc(OC)ccc2OC)cc(N)c1C#N`, the residual activity in assay [5] was determined as 118%.
Take `Nc1n[nH]c2nc3ccccc3nc12`: the residual activity in [5] is 85%; in assay [6], 68%.
Turning to `Fc1ccc(-c2nc3n(c2-c2ccncc2)CCS3)cc1`, the figures for the residual activity in assay [8] and in assay [6] were 82% and 85%, respectively.
`O=C(Nc1nc2ccccc2n1CCN1CCOCC1)c1cccc([N+](=O)[O-])c1`: the residual activity is 104% in assay [1]; 102% in assay [2]; 105% in [9]; 102% in [10]; 103% in assay [6].
For the compound `O=C1NC(=O)C(c2cn(CCCO)c3ncccc23)=C1c1cnccn1`, the residual activity in assay [9] was 92%; in [10] it was 91%; in assay [5], 97%; in [6], 91%.
On to `CN([C@@H](Cc1ccc(OS(=O)(=O)c2cccc3cnccc23)cc1)C(=O)N1CCN(c2ccccc2)CC1)S(=O)(=O)c1cccc2cnccc12`, for which the residual activity in assay [9] and in assay [10] was 99% each time.

(Values after ChEMBL document CHEMBL2218924, “A broad activity screen in support of a chemogenomic map for kinase signalling research and drug discovery” (Biochem J, 2013).)
